SARS PLP yeast: qHTS of Yeast-based Assay for SARS-CoV PLP. S. cerevisiae expressing SARS-CoV PLpro, growth rescue. Potency, µM (doses to about 32.9 µM), usual class: activators. actives 0.19% (n = 330,000). AID 485353, 2010; calls by dose curve; further: nearly all actives have a fitted effect of over 55% in size
Pf growth 96h: Primary qHTS for delayed death inhibitors of the malarial parasite plastid, 96 hour incubation. actives 6.9% (n = 320,000). Potency, µM (top dose mostly 28.7 µM), usual class: inhibitors. P. falciparum luciferase reporter growth, 96 h
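Erythrocytes infected with luciferase-expressing P. falciparum were dispensed at 2% hematocrit and 0.05% parasitemia (final), then incubated with compounds 96 hours at 37 C in 5% CO2. Luminescence after detection reagent addition reported growth.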
Sm TGR inh: qHTS Assay for the Inhibitors of Schistosoma Mansoni Peroxiredoxins; Schistosoma mansoni thioredoxin glutathione reductase (TGR), Q962Y6; purified TGR, DTNB reduction, TNB absorbance 405 nm; Potency, µM (top dose mostly 114 µM), hits mostly inhibitors; actives 3% (n = 360,000); AID 485364, 2010; further: nearly all actives have a fitted effect of over 60% in size
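Kinetic colorimetric format: TGR-catalysed, NADPH-driven DTNB reduction monitored via TNB absorbance. Enzyme dispensed at 20 nM; compound exposure 15 min at room temperature before reaction start.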
HCMV inh: qHTS Assay for inhibitors of the human cytomegalovirus (HCMV); HFF cells, HCMV-luciferase reporter, 72 h; stronger effect = lower value; activity change, negative = inhibition, % at 57.5 µM; actives 4.5% (n = 410,000); AID 1259415, 2018; in the data active means activity change below about -60%; inconclusive means no clear call, values can overlap the other calls; inactive means above about -39%
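Two-dose cell screen: HFF monolayers treated with compounds and infected with luciferase-expressing HCMV at 1 PFU/cell, 72 h at 37C, then lysed for luciferase measurement.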
HCV inhibitor: qHTS Assay for Inhibitors of Hepatitis C Virus (HCV) | Potency, µM (top dose mostly 41.8 µM), hits mostly inhibitors | AID 651820, 2012 | Huh7.5.1 HCVcc-Cre infection, luciferase reporter, 44 h | actives 3.4% (n = 340,000)
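Infectious HCVcc-Cre (~0.5 moi) was added to cells just after compound, with cells seeded 4 h earlier at 1,000 per well. Luciferase activity after 44 h culture reported infection; substrate was incubated 15 min at room temperature before reading.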
Pf growth 48h: Primary qHTS for delayed death inhibitors of the malarial parasite plastid, 48 hour incubation; actives 5.9% (n = 310,000); AID 504832, 2011; P. falciparum luciferase growth in erythrocytes, 48 h; Potency, µM (doses to about 28.7 µM), usual class: inhibitors
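Erythrocytes infected with P. falciparum carrying an integrated firefly luciferase reporter (2% hematocrit, 0.1% parasitemia final) were exposed to compounds in RPMI 1640 with 0.5% Albumax at 37 C, 5% CO2. Growth inhibition was scored as reduced luminescence.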
Each line names hits and unclear results; the compound was inactive in the other large screens; ! = repeats disagree. An excerpt weighted towards active compounds, which were near 15% of everything screened. Unless noted, the call rests on the fitted dose curve; in most records, active means well fitted curve in the direction sought with a large enough effect; inconclusive means small, poorly fitted or top-dose-only effect, or another doubt; inactive means no such curve, though single readings can be large; an effect the other way counts as inactive or inconclusive.

CCOc1cc(C2CC(=O)N3CN(C4CCCCC4)CSC3=C2C#N)ccc1O (centres undefined)	Pf growth 96h inconclusive, Sm TGR inh 10µM, HCV inhibitor inconclusive, Pf growth 48h inconclusive
CCCCc1cc(=O)oc2cc(C)cc(OCC(=O)NCc3ccncc3)c12	Pf growth 96h 2.33µM, Pf growth 48h inconclusive
COc1ccc(-c2cn3nc(SCC(=O)Nc4cccc(C)c4C)ccc3n2)cc1	none (no result: SARS PLP yeast, Pf growth 96h, HCV inhibitor, Pf growth 48h)
COc1c(C)cc(C(=O)C2CCCN(Cc3ccccn3)C2)cc1C (centres undefined)	HCMV inh -65.2, Pf growth 48h 2.08µM
CC12CCC(c3c(C(=O)O)nn(-c4ccc(F)cc4)c31)C2(C)C (centres undefined)	none (no result: Pf growth 96h)
Cc1noc(C)c1COC(=O)c1cccc(S(=O)(=O)N2CCCCCC2)c1	HCV inhibitor 2.2µM, Pf growth 48h inconclusive
CC(C)CCOP(=O)(c1ccc(N(C)C)cc1)C(O)c1ccccc1F (centres undefined)	Pf growth 96h inconclusive, Pf growth 48h 2.9µM
Nc1n[nH]c2cc(=O)n(-c3cccc(C(F)(F)F)c3)nc12	Sm TGR inh 22.4µM, HCMV inh inconclusive, Pf growth 48h inconclusive
COc1cc(O)c(C(=O)O)c(-c2cc(O)c(O)cc2C)c1	Pf growth 96h inconclusive, Sm TGR inh 0.159µM
Cn1nnc(NC(=O)c2ccccc2)n1	Pf growth 96h 13.1µM
COc1cccc(NC(=O)C2C3C=CC(O3)C2C(=O)O)c1 (centres undefined)	Sm TGR inh 35.5µM
CC(C)(C)NC(=O)CN1CCCN(C(=O)COc2ccc(Cl)c3ccccc23)CC1	Pf growth 96h inconclusive, Pf growth 48h 11.7µM
COCC(C)N1C(=O)Cc2c1nc(N)c1c(N)nc(N3CCN(c4ccccc4F)CC3)c(C#N)c21 (centres undefined)	Pf growth 96h 1.3µM, HCMV inh inconclusive, HCV inhibitor inconclusive, Pf growth 48h 5.9µM
Cc1noc2ncnc(Oc3ccc4ccccc4c3)c12	SARS PLP yeast inconclusive
O=C(COc1ccccc1Cc1ccccc1)Nc1cccc(S(=O)(=O)N2CCOCC2)c1	Pf growth 96h 4.1µM, HCV inhibitor inconclusive, Pf growth 48h 13µM
Cc1cc(C)n(-c2ccc(C(=O)Nc3ccc(N4CCOCC4)cc3)cc2)n1	none (no result: Pf growth 48h)
CCC(c1nnnn1CCc1ccccc1)N(Cc1ccco1)Cc1cc2c(C)ccc(C)c2[nH]c1=O (centres undefined)	Sm TGR inh inconclusive, HCV inhibitor 11µM, Pf growth 48h inconclusive
O=C(Cc1cccs1)N1CCN(C(=O)C2CCCO2)CC1 (centres undefined)	none (no result: Pf growth 96h)
CN(c1ccccc1)c1nc(N)c([N+](=O)[O-])c(N2CCCCC2)n1	HCV inhibitor inconclusive
Cc1ccc(S(=O)(=O)N/N=C\c2ccccc2OCc2ccccc2)cc1	HCMV inh -74.4, HCV inhibitor inconclusive
NCCCCc1cn(CC(=O)N2CCNCC2)nn1	none
COc1ccc(NC(=O)c2ccc(-n3nc(C)cc3C)cc2)cc1OC	HCV inhibitor 7.1µM
Cc1cc(NC(=O)CCl)no1	Sm TGR inh 8.91µM, HCMV inh -81.8, HCV inhibitor inconclusive, Pf growth 48h 2.94µM
C[C@@H]1CC2C3CCC4=CC(=O)C=C[C@]4(C)[C@@]3(F)[C@@H](O)C[C@]2(C)[C@@]1(O)C(=O)COC(=O)c1cccc(S(=O)(=O)O)c1 (some centres undefined)	none (no result: SARS PLP yeast, Sm TGR inh, HCMV inh, HCV inhibitor)
CCOc1ccc2nc(NC(=O)CN3CCOCC3)sc2c1	Pf growth 48h 4.1µM
O=C(COc1ccc2ccc(=O)oc2c1)NC1CCN(Cc2ccccc2)CC1	SARS PLP yeast inconclusive
COc1ccc(NS(=O)(=O)c2cc(Br)cc3c2N(C(=O)C2CC2)CC3)cc1OC	HCMV inh inconclusive (no result: SARS PLP yeast, Pf growth 96h, HCV inhibitor, Pf growth 48h)
CCN(CC)S(=O)(=O)c1ccc(-c2nnco2)cc1	Pf growth 96h 13.1µM
Cc1cc(C)c(C(=O)CSc2nnc(C)c(=O)[nH]2)cc1C	none
CCOC(=O)c1c(S(=O)(=O)NCC(=O)Nc2cc(C)ccc2OC)c(C)n(C)c1C	Pf growth 96h 9.28µM
COc1cccc(OC)c1OCC(O)CN1CCN(c2ccccc2F)CC1 (centres undefined)	Pf growth 96h 4.65µM, HCMV inh inconclusive
O=C(c1ccco1)N1CCn2cccc2C1c1ccccc1 (centres undefined)	Sm TGR inh 35.5µM, Pf growth 48h inconclusive
COc1ccccc1NS(=O)(=O)c1cccc(C(=O)NCC(c2ccco2)N2CCCCC2)c1 (centres undefined)	Pf growth 96h inconclusive, HCV inhibitor inconclusive, Pf growth 48h 5.22µM
Cc1ccccc1/C=C/c1cccc[n+]1C	Pf growth 96h inconclusive, HCMV inh inconclusive, HCV inhibitor 6.3µM, Pf growth 48h 4.7µM
O=[N+]([O-])c1ccc2[nH]c(O)c(N=NC3CCS(=O)(=O)C3)c2c1 (centres undefined)	none
COc1cccc(NC(=O)C2CC2)c1	none
O=C(/C=C/Nc1ccc(Br)cn1)c1cccc(OC(F)F)c1	HCV inhibitor inconclusive
CCCCCCSc1ccc(-c2nc3ccc(C)cn3c2NCc2ccccc2)cc1OC	Pf growth 96h 4.65µM, Pf growth 48h 5.22µM
Cc1cc(C)n(-c2ccc(C(=O)N3CCC(CO)(Cc4ccccc4)CC3)cc2)n1	Pf growth 96h inconclusive, Pf growth 48h inconclusive
COc1ccc(S(=O)(=O)NCCS(=O)(=O)N2CCN(c3ccccc3)CC2)cc1C	none (no result: SARS PLP yeast, Pf growth 96h, HCV inhibitor, Pf growth 48h)
CCCc1nc2ccc(NC(=O)c3cccs3)cc2c(=O)n1Cc1ccc(Cl)cc1	HCV inhibitor inconclusive, Pf growth 48h 0.47µM
COC(=O)c1c(N)n(Cc2ccc(OC)cc2)c2nc3ccccc3nc12	HCV inhibitor inconclusive, Pf growth 48h inconclusive
Cc1cc(=O)oc2c3c(cc(OCC(=O)NCCC(=O)O)c12)OC(C)(C)CC3	none
N#Cc1c(N)n(CCOC(=O)c2cccc(Br)c2)c2nc3ccccc3nc12	Pf growth 96h inconclusive (no result: SARS PLP yeast)
O=C1C(Nc2ccccc2)=C(N2CCCCC2)C(=O)c2ccccc21	Sm TGR inh 8.9µM, HCMV inh -69, HCV inhibitor 10µM, Pf growth 48h 0.47µM
CON(C)S(=O)(=O)c1cccc(C(=O)NC2CCSc3ccccc32)c1 (centres undefined)	HCMV inh -74, HCV inhibitor inconclusive
COc1ccc(CNn2c(-c3ccccc3F)nc3ccccc3c2=O)cc1OC	Pf growth 96h inconclusive, HCV inhibitor inconclusive
O=C(CCCCCn1c(=O)c2sccc2n(CC(=O)Nc2cccc(Cl)c2)c1=O)NCc1ccc2c(c1)OCO2	Sm TGR inh inconclusive (no result: SARS PLP yeast, Pf growth 96h, HCV inhibitor, Pf growth 48h)
